# ANO1 activ: TMEM16A chloride channel activators or potentiators, primary screen, cell-based, HTS; Anoctamin-1 (Mus musculus), Q8BHY3; HEK293 TMEM16A/YFP-H148Q/I152L, iodide quench fluorescence; active compounds read low; B-score at 10 µM; 340,000 tested, 0.3% active;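 active = fluorescence-ratio B-score plate-corrected deviation score at least 3 library SD below zero, with starting fluorescence score within 5 deviations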;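 also: channel opened by trigger with iodide after compound preincubation; score built on the fluorescence ratio of max minus min over baseline; more negative score means more quench and so TMEM16A activation or potentiation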
# ANO1 block: TMEM16A chloride channel inhibitors, primary screen, cell-based, HTS; Anoctamin-1 (Mus musculus), Q8BHY3; HEK293 TMEM16A/YFP iodide influx fluorescence, ionomycin; normalized B-score (activity score, 25-100; higher = stronger inhibition) at 10 µM; 310,000 tested, 1.2% active; AID 588511, 2011;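 active = ratio plate-corrected score three or more library SD toward inhibition, starting fluorescence score within five deviations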;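 also: score derived from kinetic fluorescence span divided by baseline fluorescence per well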
# CHT block: inhibitors of human choline transporter CHT. CHT-expressing cells, membrane potential dye, choline response; active compounds read low. B-score at 10 µM. 310,000 tested, 0.86% active. AID 488975, 2010;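 active = B-score over 3 SD under the library average, and starting fluorescence ratio not unusually high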;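 also: choline stimulus applied at its EC90 after an EC20 pre-addition; B-score computed on integrated fluorescence ratio after choline addition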
# CHT allo act: CHT positive allosteric modulators, primary screen, cell-based, membrane potential dye, choline EC20 | High affinity choline transporter 1 (Homo sapiens), Q9GZV3 | CHT-expressing cells; active compounds read high; LV-AA mutant CHT in HEK293 cells | B-score at 10 µM | 310,000 tested, 0.49% active;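 active = initial fluorescence not abnormally high and integrated response B-score, plate-corrected, over 3 SD above library mean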
# CHT inh conf: CHT inhibitors, confirmation, cell-based, membrane potential dye, duplicate; shares compounds with CHT block; CHT-expressing cells, choline membrane potential dye; LV-to-AA substituted CHT, HEK293 cells; CHT activity remaining % of control (active compounds read low), % at 10 µM; 2,400 tested, 70% active; AID 493221, 2011;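 active = choline transporter activity left, mean of duplicates at 10 µM, below buffer-only control mean minus 3 SD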;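 also: depolarization triggered by choline at its EC90 following an EC20 pre-addition; 0% = hemicholinium-3 full block and 100% = buffer-only control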
# HEK293 CHT ctr: membrane potential effects in parental HEK293, counter-screen for CHT inhibitor project, cell-based, membrane potential dye. shares compounds with CHT block. 2,400 tested, 4% active. choline response; active = decrease or increase beyond buffer ±3SD. membrane potential ratio readout (active if shifted either direction beyond buffer ±3SD; no single direction) at 10 µM;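 also: parental cells lack the transporter so any hit is non-specific; ratio is peak minus trough fluorescence over baseline after EC90 choline challenge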
# * marks the source's active call; other numbers are inactive results; i = inactive; . = not tested or not shown. Only some compounds are listed: those with a hit (about 2.4% of all), similar ones and a draw of the others.
SMILES,ANO1 activ,ANO1 block,CHT block,CHT allo act,others
O=[N+]([O-])c1ccc(N2CCNCC2)cc1NC1CC1,.,i,i,6.38*,
CCOc1cccc(=NC2CCCCC2)c2c(C)n(C)c(C)c12,i,100*,i,i,
COc1ccc(CNCCc2cccc(F)c2)c2ccccc12,.,i,-7.24*,i,
c1ccc(N2C3C4CC(C5CCCC54)C32)cc1 (stereo not drawn),i,.,.,.,
CC12CCC(=O)C=C1CCC1C2C(O)CC2(C)C(O)CCC12 (stereo not drawn),i,.,.,.,
CC(C)C(=O)c1cn(Cc2ccccc2C#N)c2ccccc12,i,i,i,i,
CCCCCc1nc2c(c(=O)c3ccccc3n2C)c(=O)n1C1CCCCCC1,-11.1*,i,i,i,
CCC(C)N1C(=O)/C(=C/c2ccc3c(c2)CCN3CCCCl)C(=O)NC1=S (stereo not drawn),i,i,-5.9*,i,CHT inh conf=i;HEK293 CHT ctr=i
COC(=O)C1=C(c2c(C)noc2C)C[C@@H]2CC[C@H]1N2C(=O)NC1CC1,i,.,.,.,
Cc1cccc(N2C(=O)NC(=O)/C(=C\c3ccc4c(c3)CCCN4Cc3ccccc3)C2=O)c1,i,i,i,i,
COC(=O)C1=C(c2ccccc2)C[C@@H]2CC[C@H]1N2C(=O)NC1CC1,i,i,i,i,
COc1c(O)cc2c(c1OC)-c1ccc(SC)c(=O)cc1C(NC(C)=O)CC2 (stereo not drawn),i,.,.,.,
CC/C(=C\C=C\[C@@H]1C=C[C@@H]2CCC[C@H]2[C@@H]1C(=O)c1ccc[nH]1)[C@@H]1O[C@@H]([C@@H](C)C(=O)O)CC[C@@H]1C,.,100*,-5.48*,i,
C[N+](C)(C)CC#CCN1CCCC1=O,-7.93*,i,i,i,
CC(C)(C)NCC(O)c1cc(Cl)c(N)c(Cl)c1 (stereo not drawn),i,i,-5.12*,i,CHT inh conf=37.1%*;HEK293 CHT ctr=i
COC(=O)C1=C(c2cc3ccccc3o2)C[C@@H]2CC[C@H]1N2C(=O)NCc1ccco1,i,i,i,i,
COc1ccc2c(c1)/C(=C/c1cnc[nH]1)C(=O)N2,i,i,i,8.82*,
CCNc1cc(N2CCNCC2)ccc1[N+](=O)[O-],.,i,i,7.29*,
Cc1[nH]n(-c2ccccc2)c(=O)c1C(c1ccc([N+](=O)[O-])cc1)c1c(C)[nH]n(-c2ccccc2)c1=O,i,i,-6.24*,i,CHT inh conf=36.5%*;HEK293 CHT ctr=i
Cc1cccc(CCNCc2cc3cccc(C)c3[nH]c2=O)c1,i,i,-12.4*,i,CHT inh conf=8.5%*;HEK293 CHT ctr=i
CCNC(=O)C1OC(n2cnc3c(N)ncnc32)C(O)C1O (stereo not drawn),i,i,-6.74*,i,CHT inh conf=32.9%*;HEK293 CHT ctr=i
Cc1cccc(C)c1NC(=O)c1cccn(Cc2ccc3c(c2)OC(F)(F)O3)c1=O,i,25*,i,i,
O=c1cc(C(F)(F)F)c2cc3c4c(c2o1)CCCN4CCC3,i,i,i,i,
C[C@]12CC3CC(N)(C1)C[C@@](C)(C3)C2,i,i,i,i,
CC(N)Cc1c[nH]c2cc3c(cc12)OCCO3 (stereo not drawn),i,i,i,i,
COc1cc(OC)c(OC)cc1CNCCc1cccc(F)c1,i,i,i,i,
C/C=C(\C)C(=O)OC1C(C)=C2C(C1OC(=O)CCCCC)C(C)(OC(C)=O)CC(OC(=O)CCC)C1(O)C2OC(=O)C1(C)O (stereo not drawn),.,100*,i,8.01*,
CC(=O)OC1N=C(c2ccccc2)c2cc(Br)ccc2N(C)C1=O (stereo not drawn),i,i,i,i,
CC(C)Oc1cccc(NC(=O)c2cccn(Cc3ccc4c(c3)OC(F)(F)O4)c2=O)c1,i,i,i,i,
